# High-throughput results (PubChem)
# Rows were chosen to be rich in hits. Some 2.2% of all compounds tested hit in one or more screens of this group.
# HTR5A inv ctr: HTR5A inverse agonism, opioid heterodimer counter-screen. P47898. HTR5A cell line, luminescence. inhibition, % at 9.3 µM. 0.083% of 340,000 active. AID 504634; in the data active = inhibition mostly above about 23%, no sharp cut-off; inactive = mostly below about 18%;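 also: 0% = cells with DMSO and 100% = no-cell wells with DMSO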
# HTR5A ag ctr: HTR5A agonism, opioid heterodimer counter-screen; activation, % at 9.3 µM; 0.61% of 340,000 active; P47898; HTR5A agonist assay, luminescence, cell-based; in the data active = activation mostly above about 9.5%, no sharp cut-off; inactive = mostly below about 7.6%;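 also: 0% = cells with vehicle only and 100% = reference agonist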
# OPRM1-OPRD1 inv: mu-delta opioid heterodimer inverse agonism. cell-based MOR-DOR heterodimer luminescence. inhibition, % at 9.3 µM. 0.21% of 340,000 active. AID 504357; in the data active = inhibition above about 22%, passing the limit was not always enough;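 also: 0% = cells with DMSO and 100% = wells without cells with DMSO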
# HTR2A ag: activates the mouse 5-HT2A serotonin receptor | P35363 | activation, % at 7.6 µM | CHO-K1 mHTR2A beta-arrestin complementation, luminescence; percent of 30 µM serotonin response | 0.66% of 360,000 active | AID 624169;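 active = activation above a run cutoff, the mean activation of all tested compounds plus 3 SD, cut at about 14% in these data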;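 also: 0% = plate median of compound wells and 100% = 30 µM serotonin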
# Target sequence (P35363 whole entry, looked up): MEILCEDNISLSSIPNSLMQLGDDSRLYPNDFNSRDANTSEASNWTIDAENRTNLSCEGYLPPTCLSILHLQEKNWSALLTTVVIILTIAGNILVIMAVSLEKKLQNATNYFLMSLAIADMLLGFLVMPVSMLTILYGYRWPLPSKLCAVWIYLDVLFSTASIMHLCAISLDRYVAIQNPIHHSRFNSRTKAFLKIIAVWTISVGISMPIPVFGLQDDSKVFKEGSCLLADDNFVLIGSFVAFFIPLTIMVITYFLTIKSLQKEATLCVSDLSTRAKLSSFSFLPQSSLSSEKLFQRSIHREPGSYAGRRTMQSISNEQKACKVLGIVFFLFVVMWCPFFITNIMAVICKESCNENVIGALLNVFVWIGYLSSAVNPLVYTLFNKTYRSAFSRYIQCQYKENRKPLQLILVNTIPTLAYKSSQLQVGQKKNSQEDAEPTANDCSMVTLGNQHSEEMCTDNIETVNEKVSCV
# HGIII-sPLA2 inh: Inhibits HGIII-sPLA2 liposome hydrolysis, primary screen; QFRET BODIPY PC-A2 liposome hydrolysis, fluorescence; inhibition, % at 12.2 µM; AID 743126; 0.56% of 370,000 active; Q9NZ20;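 active = inhibition above mean plus 3 SD of compounds lying within the high and low control bounds, cut at about 19% in these data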;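 also: 0% = median of test compound wells and 100% = no enzyme DMSO wells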
# MOR-DOR ag: agonists of human mu-delta opioid receptor heterodimerization | cells, OPRM1-OPRD1 heterodimerization, luminescence | activation, % at 9.3 µM | 0.3% of 340,000 active | AID 504326; in the data active = activation above about 18%;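 also: 0% = vehicle-treated cells and 100% = reference agonist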
# MOR ag counter: counter-screen for mouse HTR2A agonists: human mu opioid receptor agonists; activation, % at 9.3 µM; U2OS OPRM1 beta-arrestin PathHunter, luminescence; DMSO 0%, DAMGO 9.3 µM 100%; AID 624380; 5.3% of 2,300 active; shares compounds with HTR2A ag;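 active = mean activation above the mean of DMSO-only wells plus 3 SD, cut at about 0.5% in these data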
# HTR2A ag conf: mouse HTR2A agonism confirmed | 19% of 2,300 active | AID 624381 | activation, % at 7.6 µM | CHO-K1 PathHunter beta-arrestin recruitment, luminescence; DMSO 0%, 30 µM serotonin 100% | shares compounds with HTR2A ag;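 active = mean activation across triplicates above the hit threshold derived in the original primary screen, cut at about 15% in these data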
# Numbers without * were called inactive; / = no result given.
SMILES,HTR5A inv ctr,HTR5A ag ctr,OPRM1-OPRD1 inv,HTR2A ag,HGIII-sPLA2 inh,MOR-DOR ag,MOR ag counter,HTR2A ag conf
Cc1ccsc1C(=O)OCC(=O)NCC1CCCO1 (stereo not given),-25.4,-2.1,12.7,18.4*,-0.4,-2.2,-0.6,-1.9
Cc1ccc2nccc(C(=O)N3CCCC(Nc4ccc(F)cc4)C3)c2c1 (stereo not given),20.4,-1.8,10.2,17.6*,-3.5,-1.5,-0.6,-2.2
CCCCOCCCNC(=O)C[C@@H]1C[C@]2(C(=O)OCC)CCC3=C2N(CCC3)C1=O,/,/,/,/,1.1,/,/,/
Cc1ccc(NC(=O)CN2CCOCC2)cc1,-4.6,1.2,9.2,14.5*,-1.2,-2.1,-0.5,-0.2
O=C1CC(c2cccc(Cl)c2)C(n2cncn2)C(=O)C1C1NCCc2ccccc21 (stereo not given),-9.5,1.9,14.3,15.7*,-10.4,-2.7,-0.6,-3.8
Cc1ccc(S(=O)(=O)NCCN(CCNS(=O)(=O)c2ccc(C)cc2)S(C)(=O)=O)cc1,5.2,0.3,8.3,24.2*,-23.5,-1.5,-0.6,-3.8
Cc1nn(Cc2ccccc2Cl)c2sc(C(=O)Nc3nccs3)cc12,-18.3,6.1,-31.5,3.1,-3.4,4.7,/,/
O=C(OCc1cn(Cc2ccc(Cl)cc2)nn1)N1CCOCC1,/,/,/,/,1.0,/,/,/
CC12CCC(C(=O)N(CCCCN3CCN(c4ccccn4)CC3)C1=O)C2(C)C (stereo not given),0.0,0.0,-3.2,28.0*,-0.2,0.7,-0.5,90.2*
O=C(Nc1nccs1)c1c(O)c2c([nH]c1=O)CCCC2,11.0,-3.5,11.4,-2.4,-5.9,-2.2,/,/
Cc1ccc(S(=O)(=O)N2CCOCC2)cc1NC(=O)COC(=O)c1ccc2c(c1)OCCO2,4.7,-1.7,9.2,17.1*,1.6,-1.9,-0.6,-3.5
CC1CC(C)CN(C(=O)c2ccc3nc[nH]c3c2)C1 (stereo not given),-2.6,-2.5,0.3,15.8*,5.6,0.0,-0.6,-2.8
COCCN1C[C@@H](CO)O[C@@H](n2cnc3c(N4CCOCC4)ncnc32)C1,/,/,/,5.4,0.6,/,/,/
Cc1ccccc1NC(=O)CCC(=O)N/N=C/c1c[nH]c2ccccc12,-7.7,2.1,14.9,0.2,1.2,-3.0,/,/
COc1ccc(CNS(=O)(=O)/C=C/c2ccccc2CNC(=O)OC(C)(C)C)cc1,/,/,/,/,-8.6,/,/,/
CC(C)(C)NS(=O)(=O)c1cc(C(=O)Nc2sccc2C#N)ccc1Cl,33.6,2.2,-2.8,18.1*,-1.7,0.6,-0.4,15.2*
Cn1cc(C(F)(F)F)nc1-c1ccc(OCC(O)CNCCOc2ccc(O)c(C(N)=O)c2)cc1 (stereo not given),6.5,-1.8,17.9,32.9*,-6.6,-3.3,-0.9,116.5*
CCOC1=C2[C@@H](CN(S(=O)(=O)c3ccc(C)cc3)[C@H]2c2ccc(Cl)cc2)[C@H]2C(=O)N(c3ccccc3)C(=O)[C@H]2C1,/,/,/,21.1*,-5.4,/,-0.7,-2.2
CC(C)CC(NS(=O)(=O)OCC(Cl)(Cl)Cl)c1ccccc1 (stereo not given),9.8,4.2,-48.3,19.5*,-4.7,10.5,0.9*,-1.3
Cc1ccc(NC(=O)C2CCCN(c3nnc(-n4cccc4)s3)C2)cc1C (stereo not given),/,/,/,/,12.3,/,/,/
O=C(COC(=O)c1cccnc1)Nc1ccccc1,-8.1,2.8,12.2,0.5,4.5,-2.6,/,/
S=C(Nc1ccc(Br)cc1)OCCN1CCCC12CCC(c1ccccc1)CC2 (stereo not given),/,/,/,/,0.9,/,/,/
CCN(CC(=O)Nc1c(F)cccc1F)C(=O)CN1C(=O)NC2(CCCC2)C1=O,-21.6,7.9,15.7,0.0,9.6,-2.5,/,/
CO[C@H]([C@H](C)/C=C/N(C)C=O)[C@@H](C)C(=O)CC[C@H](C)[C@H](O)[C@H](C)[C@H]1OC(=O)/C=C/C(C)=C/C[C@H](O)C[C@@H]2C=CC[C@@H](C[C@H](OC)[C@@H](C)[C@@H](OC)C[C@@H](OC)[C@@H]1C)O2,/,/,/,/,-20.1,/,/,/
Cc1nn(-c2ccccc2)c(N2CCCC2)c1/C=N/NC(=O)c1cc(-c2ccccn2)nc2ccccc12,-2.4,6.6,-6.6,14.6*,-0.8,1.4,-0.6,-3.3
COC(=O)CC(NS(=O)(=O)c1cccs1)c1ccccc1Cl (stereo not given),-7.0,-3.4,5.0,18.6*,-1.5,-0.9,-0.4,-3.8
